Assay results from PubChem BioAssay AID602432 (Southern Research Specialized Biocontainment Screening …, 2012).
Results with a measured potency or affinity are listed apart. Inconclusive results are not listed. The source made the active and inactive calls. The rule behind the calls is not given here.

Assay: HepG2 cell cytotoxicity, cytotoxicity control, set 6 (AID 602432)

Row | SMILES | outcome
1 | O=C(c1ccc(CNc2c(N3CCOCC3)c(=O)c2=O)cc1)N1CCC(c2ccccc2)CC1 | inactive
2 | O=C(c1ccc(CNc2c(N3CCCC3)c(=O)c2=O)cc1)N1CCN(c2ccccc2)CC1 | inactive
3 | COC(=O)C(Cc1ccccc1)NC(=O)CSc1nc2ccccc2c(=O)[nH]1 (configuration not stated) | inactive
4 | COCCNC(=O)CSc1nc2ccccc2c(=O)[nH]1 | inactive
5 | O=C(CSc1nc2c(c(=O)[nH]1)CCCC2)NC1CCCCC1 | inactive
6 | O=C(c1ccc(CNc2c(N3CCCC3)c(=O)c2=O)cc1)N1CCC(c2ccccc2)CC1 | inactive
7 | CC(C)CCNC(=O)CSc1nc2ccccc2c(=O)[nH]1 | inactive
8 | CC(C)CCNC(=O)CSc1nc2c(c(=O)[nH]1)CCCCC2 | inactive
9 | CC1CCCN(c2c(NCc3ccc(C(=O)N4CC=C(c5ccccc5)CC4)cc3)c(=O)c2=O)C1 (configuration not stated) | inactive
10 | O=C(CSc1nc2ccccc2c(=O)[nH]1)NC1CCCCC1 | inactive
11 | O=C(CSc1nc2ccccc2c(=O)[nH]1)NC1CCOCC1 | inactive
12 | O=C(c1ccc(CNc2c(N3CCOCC3)c(=O)c2=O)cc1)N1CCN(c2ccccc2)CC1 | inactive
13 | COc1ccc(NC(=O)NCc2ccc(C(=O)N3CCC(c4ccccc4)CC3)cc2)cc1 | inactive
14 | O=C(CSc1nc2c(c(=O)[nH]1)CN(Cc1ccccc1)CC2)NC1CCCCC1 | inactive
15 | O=C(NCc1ccc(C(=O)N2CCN(c3ccccc3)CC2)cc1)NC1CCCCC1 | inactive
16 | CC(C)CCNC(=O)CSc1nc2c(c(=O)[nH]1)CCCC2 | inactive
17 | O=C(CSc1nc2c(c(=O)[nH]1)CCC2)NC1CCCCC1 | inactive
